Values without a mark were called inactive.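 How the source made its calls: active = growth AUC significantly below the DMSO wells by Dunnett test; inactive = the rest.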
Each target was assayed with O=C(Oc1ccccc1)n1c(C(F)(F)F)nc2cc(Cl)c(Cl)cc21 (assay: relative growth (AUC of 72 h growth curve relative to DMSO control, dAUC) (ratio); higher = more growth (less inhibition), active = hit call of the paper). Conditions: 20 µM.
Method: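 Environmental bacterial isolates (Iceland stream sediment and Silwood Park soil) and whole stream-sediment communities were grown in LB from a 1:100 dilution with each pesticide at 20 µM (1% DMSO). A600 was read hourly for 72 h and the area under a spline-fitted growth curve (AUC) was computed. dAUC is the mean AUC of 3 biological replicates divided by the mean AUC of the DMSO controls. Significance was tested by Dunnett's test against the DMSO control.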

| Target | relative growth |
| --- | --- |
| Flavobacterium 1 (Flavobacterium glaciei) | 0.0789 (active) |
| Aeromonas 2 (Aeromonas sobria) | 0.0369 (active) |
| Aeromonas 3 (Aeromonas popoffii) | 0.337 (active) |
| Pseudomonas 5 (Pseudomonas baetica) | 0.765 (active) |
| Microbacterium 1 (Microbacterium arborescens) | 0.785 (active) |
| Sphingomonas 2 (Sphingomonas sp.) | 0.0208 (active) |
| Rhizobium 1 (Rhizobium herbae) | 0.0292 (active) |
| Pseudomonas 1 (Pseudomonas baetica) | 0.741 |
| Pseudomonas 6 (Pseudomonas sp.) | 0.777 |
| Argrobacterium 1 (Agrobacterium sp.) | 0.752 (active) |
| Pseudomonas 3 (Pseudomonas mandelii) | 0.765 (active) |
| Serratia 1 (Serratia sp. 2015-2462-01) | 0.366 (active) |
| Arthrobacter 2 (Arthrobacter humicola) | 0.00975 (active) |
| Community 8 | 0.787 |
| Prolinoborus 1 (Prolinoborus fasciculus) | 0.283 (active) |
| Oryzobacter 1 (Oryzobacter terrae) | 0.00822 (active) |

| Target | relative growth |
| --- | --- |
| Pseudomonas 2 (Pseudomonas vancouverensis) | 0.735 (active) |
| Aeromonas 1 (Aeromonas sp. AE235) | 0.32 (active) |
| Community 9 | 0.363 (active) |
| Pseudomonas 4 (Pseudomonas peli) | 0.336 (active) |
| Neobacillus 1 (Neobacillus soli) | 0.826 |
| Community 7 | 1.01 |
| Arthrobacter 1 (Arthrobacter humicola) | 0.211 (active) |
| Carnobacterium 1 (Carnobacterium gallinarum) | 0.0839 (active) |
| Arthrobacter 3 (Arthrobacter sp.) | 0.0715 (active) |
| Community 6 | 0.563 (active) |
| Bacillus 1 (Bacillus foraminis) | 0.747 |
| Community 10 | 0.772 |
| Hymenobacter 1 (Hymenobacter glaciei) | 0.165 (active) |
| Flavobacterium 2 (Flavobacterium succinicans) | 0.0416 (active) |
| Paenibacillus 1 (Paenibacillus castaneae) | 0.00512 (active) |
| Community 4 | 0.809 |

— the supplement of paper PMC12067926
